Only some compounds are listed: those with a hit (about 2.1% of all), similar ones and a draw of the others.
BaF3 parental = counter-screen for JAK2V617F inhibitors: parental Ba/F3 viability inhibitors; CellTiter-Glo ATP luminescence; inhibition, % at 5.6 µM; 220,000 compounds, 1.1% hits; AID 1486;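 active means inhibition above a per-campaign cutoff, the mean inhibition of all tested compounds plus 3 SD, cut at about 27% in these data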;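 further: 0% = DMSO wells and 100% = JAK Inhibitor I control wells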
KLF5 inh = kruppel-like factor 5 inhibition; DLD-1 KLF5 promoter-luciferase reporter, luminescence; inhibition, % at 5 µM; 290,000 compounds, 0.23% hits;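 active means inhibition above a per-plate limit of that plate's mean compound inhibition plus 3 SD, cut at about 60% in these data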;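 further: 0% = DMSO wells and 100% = LY294002 at 200 µM; higher means less KLF5 promoter-driven luciferase light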
APP 5UTR inh = APP translation inhibition | SH-SY5Y APP 5'UTR-luciferase reporter, luminescence | inhibition, % at 2 µM | 190,000 compounds, 0.82% hits;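 active means inhibition above a set limit, derived from the sample mean plus 3 SD, cut at about 45% in these data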
IEC-6 cytotox = kills IEC-6 intestinal cells in KLF5 counter-screen; inhibition, % at 5 µM; IEC-6 cytotoxicity, luminescence viability; 290,000 compounds, 0.78% hits; in the data active means inhibition above about 22%;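 further: 0% = plate median of test compound wells and 100% = cytotoxic reference compound wells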
aSyn 5UTR inh = 5' untranslated region of α-synuclein, MLPCN primary screen; alpha-synuclein 5'UTR reporter, inhibitor activity; inhibition, % (tested at 7.5 µM); 300,000 compounds, 0.82% hits; in the data active means inhibition above about 60%;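 further: H4 neuroglioblastoma cells stably carrying SNCA 5'UTR luciferase fusion; 0% = DMSO wells and 100% = positive control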
Ba/F3 V617F tox = loss of viability in JAK2V617F-driven Ba/F3 cells. Ba/F3 EpoR-JAK2V617F viability, ATP luminescence. inhibition, % at 5.6 µM. 220,000 compounds, 1.1% hits;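 active means inhibition above the campaign mean plus 3 SD over all tested compounds, cut at about 24% in these data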;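 further: cytokine-independent growth of Ba/F3 cells driven by EpoR plus mutant JAK2; 0% = DMSO-treated cells and 100% = JAK inhibitor I control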
* hit, by the source's call; nt = no result shown.

SMILES | BaF3 parental | KLF5 inh | APP 5UTR inh | IEC-6 cytotox | aSyn 5UTR inh | Ba/F3 V617F tox
Cc1ccc(O)c(C2=NNC(c3ccc(Cl)cc3)C2)c1 (centres undefined) | 4 | -44 | nt | -10 | -128 | -5
CC(C)(C)C1CCC(OC(=O)C[N+]2(C)CCCCC2)CC1 (centres undefined) | 41* | -15 | 8 | -3 | -4 | 32*
CC1CCCCC1NC(=O)COc1ccc(-n2cnnn2)cc1 (centres undefined) | 1 | -1 | 1 | 3 | 11 | 2
CN(CC1COc2ccccc2O1)C(=S)Nc1ccccc1 (centres undefined) | 28* | -24 | -8 | 1 | -20 | 2
COc1cccc2c1C(=O)c1c(O)c3c(c(O)c1C2=O)C[C@@](O)(C(C)=O)C[C@@H]3O[C@H]1C[C@H](N)[C@H](O)[C@H](C)O1 | 101* | 43 | 96* | 91* | nt | 102*
CC(C)n1c(CN(C)Cc2ccccc2)nc2c1c(=O)n(C)c(=O)n2C | nt | -22 | nt | 9 | 64* | nt
O=C(OCc1ccccc1F)c1cnc(Cl)c(Cl)c1 | nt | -7 | nt | -3 | 4 | nt
Cc1csc2ncnc(NCCc3ccccn3)c12 | 77* | -27 | -20 | -2 | 3 | 37*
COCc1nc2oc3ccc(F)cc3c(=O)c2cc1C(=O)OC | nt | -129 | nt | -9 | -108 | nt
CSc1ccc(CNC(=O)CCn2ccc3cc(S(=O)(=O)N4CCCC4)ccc32)cc1 | nt | -9 | nt | -3 | 18 | nt
COc1cc2c(cc1OC)C(C)N(C(=O)CCNC(=O)c1ccccc1)CC2 (centres undefined) | nt | -19 | nt | -2 | 7 | nt
Cc1ccc(-n2nc(C(=O)O)c(O)cc2=O)cc1 | 10 | -13 | 21 | -2 | -5 | 1
O=C(O)c1ccc2nc(-c3ccco3)c(-c3ccco3)nc2c1 | -3 | 16 | 1 | -25 | 2 | -3
CC(=O)c1c(C)[nH]c(C(=O)Nc2nc(C)cs2)c1C | 8 | 19 | -116 | -12 | 86* | -2
CC(NC(=O)c1cc(COc2ccc3ncccc3c2)on1)c1ccc(F)cc1 (centres undefined) | 36* | -26 | nt | 7 | 3 | 31*
CN(C)c1ccc(/C=C(\C#N)c2ccccc2)cc1 | 76* | -17 | nt | 74* | nt | 83*
O=c1c(Cl)c(NCCCO)cnn1-c1nc2ccccc2[nH]1 | 63* | -112 | -2 | 2 | -232 | 34*
C/C(=N/NC(=O)c1nnn(-c2nonc2N)c1COc1ccccc1)c1ccc(O)cc1 | nt | -17 | nt | -8 | 9 | nt
COc1ccc(C(NC(C)=O)c2ccc3cccnc3c2O)c(OC)c1 (centres undefined) | nt | nt | nt | nt | 83* | nt
CC1C(=O)N2CCCc3cc(NC(=O)c4ccccc4F)cc1c32 (centres undefined) | nt | nt | nt | nt | -5 | nt
COc1ccc2cc(/C=N/NC(=O)c3ccc(CN(c4ccc(C)c(C)c4)S(C)(=O)=O)cc3)c(Cl)nc2c1 | 5 | -35 | 6 | 0 | 65* | 1
Cn1cc(/C=N/n2cnc3scc(-c4ccccc4)c3c2=O)c2ccccc21 | 5 | -27 | 92* | 1 | 66* | 2
CCOC(=O)c1sc(NC(=O)CSC(=S)N2CCN(C)CC2)nc1C | 1 | 14 | nt | 1 | 31 | 6
O=C(Nc1ccccc1F)c1ccc(CNS(=O)(=O)c2cccc(C(F)(F)F)c2)cc1 | 1 | 3 | 2 | -1 | -15 | -1
COc1ccc(C(=O)N/N=C/c2ccc(OC(=O)c3ccccc3)cc2)cc1 | 3 | 6 | 2 | -4 | -29 | -2
SMILES | BaF3 parental | KLF5 inh | APP 5UTR inh | IEC-6 cytotox | aSyn 5UTR inh | Ba/F3 V617F tox
Cc1cc(C(=O)CSc2nc3ccccc3c(=O)[nH]2)c(C)n1CC1CCCO1 (centres undefined) | 40* | -111 | -103 | 4 | -115 | 35*
CCC(=O)OCC(=O)N=c1sccn1Cc1ccccc1Cl | nt | -35 | nt | -6 | 4 | nt
CC(C)Oc1ccc(/C(O)=C2/C(=O)C(=O)N(CCN3CCNCC3)C2c2cccc([N+](=O)[O-])c2)cc1 (centres undefined) | nt | -28 | nt | -5 | 12 | nt
N=c1c2c(n(Cc3ccccc3)c3c1CCC3)CCC2 | 60* | 25 | -10 | 4 | 27 | 62*
c1ccc(-c2ncc3c(ccc4ccccc43)n2)cc1 | 5 | -15 | -113 | 10 | 68* | 1
CN1/C(=C\C=N\NC(=O)c2ccc(O)cc2)C(C)(C)c2ccccc21 | 42* | -10 | -1 | 3 | 8 | 37*
O=C1N/C(=C/c2ccc(N3CCOCC3)o2)C(=O)N1c1ccccc1 | -1 | -12 | 54* | -6 | nt | 2
O=C(Nc1nc(-c2ccccc2)cs1)c1ccccc1NS(=O)(=O)c1ccc(F)cc1 | 46* | 21 | -2 | 13 | 63* | 23
COc1ccc(CCNCC(O)Cn2c3ccccc3c3ccccc32)cc1OC (centres undefined) | 11 | -22 | -6 | 6 | 120* | 2
O=S(=O)(c1ccc(Cl)cc1)N1c2ccccc2Oc2nc3ccccc3nc21 | 5 | -12 | -15 | -2 | -96 | 1
COCc1cc(C)nc2sc(C(=O)NN)c(-n3cccc3)c12 | 6 | -33 | 6 | -7 | 71* | 1
O=[N+]([O-])c1ccc(C23CC4CC(CC(O)(C4)C2)C3)cc1 | nt | -168 | nt | -1 | -87 | nt
Cc1cc(-c2nnc(CSc3nnc(NC(=O)c4ccc(C(C)(C)C)cc4)s3)o2)ccc1[N+](=O)[O-] | -1 | -9 | nt | 3 | -110 | -5
CC1=Nc2cc(C(=O)O)ccc2Sc2ccc(Br)cc21 | 4 | 1 | -4 | -2 | nt | 0
CC(C(=O)Nc1cccc(S(=O)(=O)N2CCOCC2)c1)N1CCN(C/C=C/c2ccccc2)CC1 (centres undefined) | 30* | -15 | -2 | -7 | 24 | 28*
COc1ccccc1N1CCN(C(=O)c2ccc(NC(C)=O)cc2)CC1 | 9 | 7 | -3 | 6 | 1 | 4
COc1ccc(-n2ncc(Cl)c(Cl)c2=O)cc1 | -9 | -10 | 92* | 61* | -155 | 9
O=C(O)c1cc([N+](=O)[O-])cc2c1C=Cc1ccccc1O2 | nt | -16 | nt | -6 | 2 | nt
Cc1cccc(C(=O)Nc2cccc3cccnc23)c1 | nt | -94 | nt | 8 | -56 | nt
CCOC(=O)C[N+](C)(C)CCOC1CC2CCC1(C)C2(C)C (centres undefined) | 30* | 18 | -32 | 0 | -6 | 15
CCCCC(=O)Nc1ccc(C(=O)N2CCN(c3ccccc3OC)CC2)cc1 | 11 | -45 | 69* | -1 | -40 | 7
c1ccc(-c2noc(C3CCC3)n2)nc1 | -4 | -59 | nt | 4 | -54 | 2
CCOc1cc(/C=N/n2nnnc2N)ccc1OCc1c(C)no[n+]1[O-] | 97* | -39 | 9 | 11 | -34 | 2
